Screens: PubChem BioAssay, National Center for Advancing Translational Sciences (NCATS)
Only some compounds are listed: those with a hit (about 11% of all), similar ones and a draw of the others.
SW480 rereplic: induces DNA re-replication in SW480 colon adenocarcinoma cells | SW480 DNA re-replication, Hoechst DNA content imaging, 48 h | Potency, µM (top dose mostly 46.1 µM), actives largely listed as activators | actives 1.8% (n = 340,000) | AID 624297; also: nearly all actives have a fitted effect of over 55% in size
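First, 250 cells per well were seeded. Next, compound or vehicle (23 nL) was pinned in, plates sat 48 hr at 37 C. Finally Hoechst was added for 40 min before fluorescence scanning.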
RORg inh: inhibitors of mouse ROR gamma transcriptional activity; P51450; Drosophila S2 Gal4-RORgamma UAS-luciferase reporter, 20 h; AID 2551; actives 5.4% (n = 310,000); Potency, µM (series often up to 53.6 µM), most hits filed as inhibitors; also: nearly all actives have a fitted effect of over 60% in size
Target sequence (P51450 whole entry, looked up, the tested form may be a part): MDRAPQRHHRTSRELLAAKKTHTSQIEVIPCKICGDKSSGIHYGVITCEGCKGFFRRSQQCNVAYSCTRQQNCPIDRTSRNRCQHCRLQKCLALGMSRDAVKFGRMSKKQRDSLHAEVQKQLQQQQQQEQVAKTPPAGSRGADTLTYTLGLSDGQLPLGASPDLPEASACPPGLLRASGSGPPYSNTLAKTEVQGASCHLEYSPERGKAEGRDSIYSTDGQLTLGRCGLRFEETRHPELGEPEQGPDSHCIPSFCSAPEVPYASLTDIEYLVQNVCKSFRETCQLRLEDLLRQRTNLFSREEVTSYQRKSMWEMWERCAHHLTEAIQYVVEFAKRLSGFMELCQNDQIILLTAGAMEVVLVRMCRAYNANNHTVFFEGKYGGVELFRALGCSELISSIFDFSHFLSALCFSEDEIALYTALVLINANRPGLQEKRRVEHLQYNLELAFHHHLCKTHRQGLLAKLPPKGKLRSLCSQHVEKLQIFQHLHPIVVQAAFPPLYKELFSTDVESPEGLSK
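ROR gamma transcriptional activity was tracked as Gal4-UAS luciferase output in stably transfected Drosophila Schneider cells, with compound added 1 hr before 700 uM copper sulfate induction and a 20 hr ambient-temperature incubation.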
IL-1B inflam inh: inhibitors of inflammasome signaling (IL-1 beta secretion) | actives 4.7% (n = 360,000) | activity change, % at 57.5 µM | AID 743279 | THP-1 LPS/ATP IL-1B secretion, AlphaLISA, 16 h; hits give low values; in the data active = activity change below about -50%; inconclusive = mostly about -30% to -49%
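THP-1 cells pretreated 1 hr with compounds (up to 57.5 uM final), then stimulated with LPS (250 ng/mL final) plus ATP (1.25 mM final); secreted IL-1B measured by AlphaLISA after 16 hr, decreased signal indicating inhibition.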
Gal4-VP16 FLuc: inhibits Gal4-VP16 luciferase reporter, ROR gamma counter-screen. Drosophila S2 Gal4-VP16 UAS-luciferase, luminescence, 20 h. AID 2546. actives 3.5% (n = 310,000). Potency, µM (doses to about 53.6 µM), usual class: inhibitors;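 also: Gal4-VP16 expression switched on by copper sulfate through the metallothionein promoter; nearly all actives have a fitted effect of over 50% in size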
MCF10A rereplic: inducers of DNA re-replication in MCF 10A breast cells; Potency, µM (series often up to 46.1 µM), most hits filed as activators; actives 2.9% (n = 350,000); MCF 10A DNA re-replication, Hoechst nuclear intensity, 48 h; also: nearly all actives have a fitted effect of over 50% in size
Hits are given with their value; 0 = inactive; ? = inconclusive; - = not tested or not shown. Unless noted, calls follow the shape of the dose curve; as a rule, active = well fitted curve in the direction sought with a large enough effect; inconclusive = small, poorly fitted or top-dose-only effect, or another doubt; inactive = no such curve, though single readings can be large; an effect the other way counts as inactive or inconclusive.

SMILES	SW480 rereplic	RORg inh	IL-1B inflam inh	Gal4-VP16 FLuc	MCF10A rereplic
COc1ccc(OC)c(NC(=O)c2cc3n(n2)C(C(F)(F)F)CC(c2ccc4c(c2)OCO4)N3)c1 (centres undefined)	0	0	-61	0	0
O=C(NN(c1ccccc1)c1ccccc1)c1ccc([N+](=O)[O-])o1	11.6µM	?	-93.2	0	?
COc1ccc(/C=C/C(=O)N2CCN(c3ccccc3)CC2)cc1S(=O)(=O)N1CCOCC1	0	0	0	0	0
N#Cc1ccc(-n2c(-c3ccccc3)nnc2-c2ccccc2)cc1C#N	0	?	-73.6	0	0
Cc1nnc(N=c2ssnc2Cl)o1	?	-	0	-	?
S=c1[nH]nc(-c2ccco2)n1-c1ccc(Cl)cc1	0	8.91µM	0	0	0
CCOC(=O)c1c(-c2ccc(OC)cc2)csc1NC(=O)C1CCCO1 (centres undefined)	0	0	0	0	0
Cc1cc(OCC(=O)Nc2ccncc2)ccc1[N+](=O)[O-]	0	5µM	0	?	0
O=S(=O)(c1cccc(S(=O)(=O)N2CCOCC2)c1)N1CCCCC1	0	0	0	0	0
O=C(Cc1ccc(Br)cc1)NCCc1ccc(Cl)cc1Cl	0	?	-59.8	0	0
c1ccc2[nH]c3cc4ncnc4cc3nc2c1	0	?	-57	0	0
COc1ccc(CNCC(=O)Nc2ccccc2-n2cccc2)cc1	20.6µM	0	0	0	?
Cc1cccc(NC(=S)N(CCCN2CCCC2)Cc2cccn2Cc2ccc(Cl)cc2)c1	0	?	-87	?	?
O=C(Nc1cccnc1)Nc1cccc(F)c1	0	-	0	-	0
COc1ccc(NC(=O)c2nc[nH]c2C(=O)N[C@@H](CC(C)C)C(=O)OC(C)(C)C)cc1	0	5.62µM	0	15.8µM	0
O=C(O)CCCCCCCCCCCNC(=O)NC12CC3CC(CC(C3)C1)C2	?	-	0	-	0
CSCCC(c1nc2ccccc2[nH]1)n1c(-c2cc(C(F)(F)F)cc(C(F)(F)F)c2)nc2ccccc21 (centres undefined)	-	-	0	-	-
NC(=S)N/N=C/c1cn(-c2ccccc2)nc1-c1cccnc1	0	6.3µM	0	8.9µM	0
COc1ccc(-n2nc(C(=O)NCC(=O)N(C)Cc3ccccc3)c3ccccc3c2=O)cc1OC	0	0	0	0	?
Cc1cc(C)c(NC(=O)CSc2nnnn2-c2cccnc2)c(C)c1	0	0	0	0	0
CC1(c2nc3ccccc3[nH]2)CCCC2=Nc3ccccc3CN21 (centres undefined)	-	-	0	-	-
COc1cccc(OC)c1NC(=O)CN(C)S(=O)(=O)c1ccc2c(c1)OCCO2	0	0	0	0	0
N#Cc1ccc2c(c1)nnn2-c1ccccc1	0	-	-	-	0
CCOC(=O)c1cnn(-c2nc3sc4c(c3c(=O)[nH]2)CCCC4)c1N	-	0.562µM	-	0.794µM	-
O=C(NC(=S)Nc1ccccc1C(F)(F)F)c1ccccc1F	0	6.31µM	0	?	10.3µM
SMILES	SW480 rereplic	RORg inh	IL-1B inflam inh	Gal4-VP16 FLuc	MCF10A rereplic
COc1ccc2[nH]c(C(=O)N3CCCN(Cc4ccc(F)cc4)CC3)cc2c1	0	0	-78	0	0
CN(C)CCNC(=O)c1cccc2[nH]c(-c3ccncc3)nc12	?	-	-81.8	-	0
O=C(/C=C\c1ccco1)Oc1cccc2cccnc12	0	1.41µM	-165.4	4.47µM	?
Cc1cccc(NC(=O)CCN2C(=O)c3cccc([N+](=O)[O-])c3C2=O)c1	0	0	0	0	?
Cc1ccccc1OCCC(=O)Nc1ccc(F)c(Cl)c1	0	5.6µM	-61	4.5µM	0
Nc1nc(NCC2CCCO2)nc(Nc2cccc(F)c2)c1[N+](=O)[O-] (centres undefined)	0	0	0	0	0
COC(=O)C1=C(C)N(CCCC(=O)O)C(=O)NC1c1cccc(Cl)c1Cl (centres undefined)	0	-	0	-	0
NC(Cc1ccc(F)cc1)c1csc(Nc2cc(Oc3ccccc3)ncn2)n1 (centres undefined)	-	-	-74.5	-	-
